# TLR4 MyD88 comp = inhibitors of human TLR4-MyD88 binding; HeLa CL3-4 TLR4/MyD88 BLA complementation, FRET ratio; inhibition, % at 8.4 µM; O00206+Q99836; hit rate 0.18% among 200,000; AID 861; in the data active = inhibition above about 25%
# NOD2 RIPK2 PPI = inhibitors of human NOD2-RIPK2 interaction. hit rate 0.38% among 360,000. AID 624267. CHO BLA complementation NOD2-RIPK2, CCF4 ratio. inhibition, % at 4.98 µM. O43353; in the data active = inhibition above about 21%
# TMEM16A act = mouse TMEM16A channel activation, primary screen; hit rate 0.3% among 340,000; AID 623877; HEK293 TMEM16A/YFP-H148Q/I152L, iodide quench fluorescence; stronger effect = lower value; B-score at 10 µM;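 active = fluorescence-ratio B-score plate-corrected deviation score at least 3 library SD below zero, with starting fluorescence score within 5 deviations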;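 also: channel opened by trigger with iodide after compound preincubation; score built on the fluorescence ratio of max minus min over baseline; more negative score means more quench and so TMEM16A activation or potentiation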
# Target sequence (Q8BHY3 whole entry, looked up): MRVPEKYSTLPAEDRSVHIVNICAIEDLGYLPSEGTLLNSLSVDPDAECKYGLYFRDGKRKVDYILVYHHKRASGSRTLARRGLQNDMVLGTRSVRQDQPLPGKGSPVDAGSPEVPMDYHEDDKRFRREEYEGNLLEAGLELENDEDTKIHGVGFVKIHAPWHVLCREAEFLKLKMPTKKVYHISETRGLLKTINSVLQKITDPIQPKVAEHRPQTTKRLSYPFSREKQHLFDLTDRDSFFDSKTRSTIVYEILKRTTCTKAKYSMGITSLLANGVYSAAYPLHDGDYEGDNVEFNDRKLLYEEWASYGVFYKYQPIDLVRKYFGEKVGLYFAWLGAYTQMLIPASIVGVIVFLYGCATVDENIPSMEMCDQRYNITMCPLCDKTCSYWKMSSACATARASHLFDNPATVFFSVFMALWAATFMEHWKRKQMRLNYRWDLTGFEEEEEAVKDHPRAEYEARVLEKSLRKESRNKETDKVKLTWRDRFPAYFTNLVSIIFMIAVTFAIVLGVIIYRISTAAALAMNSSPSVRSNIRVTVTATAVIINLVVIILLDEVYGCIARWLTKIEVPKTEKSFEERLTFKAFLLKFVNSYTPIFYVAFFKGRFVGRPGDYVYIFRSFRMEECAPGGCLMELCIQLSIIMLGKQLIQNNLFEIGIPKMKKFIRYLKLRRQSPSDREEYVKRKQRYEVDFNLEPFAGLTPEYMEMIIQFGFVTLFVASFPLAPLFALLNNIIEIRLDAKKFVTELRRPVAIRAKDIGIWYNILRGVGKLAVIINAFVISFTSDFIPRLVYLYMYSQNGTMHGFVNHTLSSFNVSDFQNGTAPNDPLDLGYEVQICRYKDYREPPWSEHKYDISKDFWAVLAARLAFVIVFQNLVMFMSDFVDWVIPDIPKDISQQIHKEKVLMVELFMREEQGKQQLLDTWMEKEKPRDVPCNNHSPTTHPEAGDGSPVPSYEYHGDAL
# m5-HT2A agonist = activates the mouse 5-HT2A serotonin receptor; P35363; CHO-K1 mHTR2A beta-arrestin complementation, luminescence; percent of 30 µM serotonin response; activation, % at 7.6 µM; hit rate 0.66% among 360,000;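 active = activation above a run cutoff, the mean activation of all tested compounds plus 3 SD, cut at about 14% in these data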
# ANO1 block = inhibitors of mouse TMEM16A calcium-activated chloride channel; normalized B-score (activity score, 25-100; higher = stronger inhibition) at 10 µM; AID 588511; Q8BHY3; HEK293 TMEM16A/YFP iodide influx fluorescence, ionomycin; hit rate 1.2% among 310,000;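 active = ratio plate-corrected score three or more library SD toward inhibition, starting fluorescence score within five deviations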;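 also: score derived from kinetic fluorescence span divided by baseline fluorescence per well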
# TLR9-MyD88 block = inhibitors of human TLR9-MyD88 binding; Q9NR96+Q99836; CHO BLA complementation TLR9-MyD88, CCF4 FRET ratio; inhibition, % at 4.98 µM; hit rate 0.21% among 340,000; AID 504734;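 active = inhibition above the mean over all tested compounds plus 3 SD, cut at about 21% in these data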
# TMEM16A reconf = reconfirmed blocker of mouse TMEM16A calcium-activated chloride channel. shares compounds with ANO1 block. inhibition, % at 10 µM. AID 652189. HEK293 TMEM16A/YFP-H148Q, iodide quench fluorescence; ionomycin added to raise cell calcium. hit rate 39% among 2,300;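 active = mean duplicate percent inhibition, scaled so buffer wells are 0 and the reference blocker 100, over three buffer SD above buffer mean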
# TMEM16A Ca cntr = calcium mobilization counter-screen hit for TMEM16A inhibitor series. shares compounds with ANO1 block. TMEM16A/YFP HEK293, Fluo4 calcium mobilization. calcium response (% of ionomycin), % at 10 µM. hit rate 2% among 2,300. AID 652231;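 active = duplicate-averaged calcium signal over 20% of the ionomycin maximum, relative to buffer baseline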;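 also: each well's signal is peak minus trough fluorescence divided by its pre-addition baseline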
# Parental YFP cnt = acts in parental YFP-HEK293 cells lacking TMEM16A, counter-screen | shares compounds with ANO1 block | iodide YFP quench, ionomycin | YFP ratio F(max-min)/F0 at 10 µM | 2,300 tested, under 10 active;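 active = yellow fluorescent protein signal ratio exceeding the buffer control mean by over 5 SD of those controls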;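 also: ratio is mean of duplicate wells from kinetic YFP trace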
# ClC-1 rat inh = rat ClC-1 inhibition, TMEM16A specificity screen; shares compounds with ANO1 block; CHO ClC-1-YFP, iodide influx fluorescence quench; iodide control reads 0, buffer control 100; ratio percent, % at 10 µM; 2,300 tested, under 10 active; AID 652236;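 active = duplicate-mean ratio percent above the mean of iodide-only control wells, which defines zero, plus 5 of their SD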;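 also: higher percent means stronger block of ClC-1 iodide influx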
# A number is an active result; 0 = inactive; - = no result shown. Compounds with a hit are over-represented: about 2.4% of the library has one in this group of screens.
SMILES,TLR4 MyD88 comp,NOD2 RIPK2 PPI,TMEM16A act,m5-HT2A agonist,ANO1 block,TLR9-MyD88 block,TMEM16A reconf,TMEM16A Ca cntr,Parental YFP cnt,ClC-1 rat inh
CN1C(=O)C2(OCC(COc3ccc(Cl)cc3)O2)c2ccccc21 (configuration not stated),0,0,0,0,100,0,18%,0,0,0
CCCCCCC(=O)N1CCN(c2cc3c(cc2F)c(=O)c(C(=O)O)cn3CC)CC1,0,0,0,0,0,0,-,-,-,-
N#Cc1nc(N2CCCC2)nc(N2CCCC2)n1,0,0,0,0,100,0,22%,0,0,0
Cc1ccc(C(c2nnnn2C2CCCCC2)N(C)C2CCCCC2)cc1 (configuration not stated),0,0,0,0,25,0,0,0,0,0
N#Cc1c(NCc2ccccc2)ccnc1NCc1cccnc1,0,0,0,0,100,0,18.5%,0,0,0
Cc1ccccc1NS(=O)(=O)c1ccc(C(=O)NCCCN2CCOCC2)cc1,-,0,0,0,0,0,-,-,-,-
COc1ccc(S(=O)(=O)N2CCC(O)(c3ccc(Cl)cc3)CC2)cc1,0,0,0,0,25,0,21%,0,0,0
Cc1ccc(/C=C/C(=O)N2CCc3ccccc3C2)cc1,0,0,0,0,0,0,-,-,-,-
COc1ccc(-c2cn(Cc3ccc(C)cc3)nn2)cc1,-,0,0,0,0,0,-,-,-,-
O=C(Nc1ccc(F)cc1)C1CCN(c2ncnc3c2nc2n3CCCCC2)CC1,-,0,0,0,0,0,-,-,-,-
Cc1nc(NC2CCCCC2)c2nnn(Cc3ccccc3Cl)c2n1,-,0,0,0,0,0,-,-,-,-
CC(=O)Nc1ccc(NC(=O)c2ccc(Cl)c(S(=O)(=O)N3CCc4ccccc43)c2)cc1,-,0,0,0,-,0,-,-,-,-
CN1CCN(C(=O)/C(=C/c2ccccc2)c2ccccc2)CC1,0,0,0,0,25,0,0,0,0,0
CCc1nc(SCc2nnc(-c3ccc(C)cc3)o2)c2c(C)c(C)sc2n1,0,-,-,-,0,-,0,0,0,0
O=C(OCc1ccccc1Cl)c1ccccc1C(=O)c1ccccc1,0,0,0,0,100,0,0,0,0,0
Cc1ccc(C2CC2C(=O)NNC(=S)Nc2cccc(C)c2)cc1 (configuration not stated),0,0,0,0,0,0,-,-,-,-
Cc1ccc(S(=O)(=O)NCCC(=O)NCc2ccccn2)cc1,-,0,0,0,0,0,-,-,-,-
Cc1ccccc1Cn1ccc(NC(=O)c2cnn3c2NC(c2ccccc2)CC3C(F)(F)F)n1 (configuration not stated),0,0,0,0,25,0,0,0,0,0
Cc1ccc(S(=O)(=O)N2[C@@H](c3ccc(Br)cc3)C(C(=O)O)=CC[C@H]2c2ccc(Cl)c(Cl)c2)cc1,-,0,-,0,-,0,-,-,-,-
Cc1csc(NC(=O)c2ccc(Cn3nc(C)c(Br)c3C)o2)n1,-,0,0,0,100,0,25.0%,0,0,0
Cc1cc(=O)oc2cc(OC(C)C(=O)N3CCOCC3)c(Cl)cc12 (configuration not stated),-,0,-,0,-,0,-,-,-,-
Cn1cnc([N+](=O)[O-])c1S(=O)(=O)Oc1ccccc1,-,0,0,0,-,0,-,-,-,-
COc1ccccc1NC(=O)c1cc2cc(Br)ccc2cc1O,-,0,0,0,100,0,76.0%,0,0,0
Clc1ccc2ccc3cccnc3c2n1,-,0,0,0,0,0,-,-,-,-
O=C(COC(=O)COc1ccccc1)Nc1ncc([N+](=O)[O-])s1,-,0,0,0,-,0,-,-,-,-
SMILES,TLR4 MyD88 comp,NOD2 RIPK2 PPI,TMEM16A act,m5-HT2A agonist,ANO1 block,TLR9-MyD88 block,TMEM16A reconf,TMEM16A Ca cntr,Parental YFP cnt,ClC-1 rat inh
COc1ccc(C2=CC(c3ccc(F)cc3)n3nnnc3N2)cc1 (configuration not stated),0,0,0,0,0,0,-,-,-,-
Cc1oc(-c2cc(F)ccc2F)nc1CN(C)Cc1ccc2nccnc2c1,0,0,0,0,0,0,-,-,-,-
O=C(Nc1ccccc1N1CCCCC1)c1ccccc1F,0,0,0,0,25,0,0,0,0,0
COc1ccccc1N1CCN(Cc2ccco2)CC1,0,0,0,0,25,0,0,0,0,0
O=C(c1cccc(N2C(=O)c3ccccc3C2=O)c1)N1CCCCCC1,0,0,0,0,0,0,-,-,-,-
CC(=O)c1cccc(NC(=O)Nc2ccc3c(c2)N(C)C(=O)CS3)c1,0,0,0,0,25,0,34.5%,0,0,0
CCN(Cc1ccccc1)C(c1ccccn1)c1nnnn1C(C)(C)CC (configuration not stated),0,0,0,0,0,0,-,-,-,-
COc1cccc(-c2ccc3c(N)c(C(=O)NC4CC4)sc3n2)c1,-,0,0,0,0,0,-,-,-,-
O=C(Nc1nc(-c2ccccc2)cs1)c1cccs1,0,0,0,0,25,0,22%,0,0,0
Cc1nc2ccccc2cc1C(=O)NCc1ccccc1,-,0,0,0,0,0,-,-,-,-
COc1ccc(C(=O)N/C(=C\c2ccccc2)C(=O)N2CCOCC2)cc1,-,0,0,0,0,0,-,-,-,-
Cc1ccc(CC(=O)Nc2ccncc2)cc1,0,0,0,0,0,0,-,-,-,-
CN(CCCC(=O)Nc1ccncc1)S(=O)(=O)c1ccc(Cl)cc1,0,0,0,0,100,0,0,0,0,0
CC1CCN(c2c(NCC3CCC(C(=O)N4CCCCC4)CC3)c(=O)c2=O)CC1 (configuration not stated),0,0,0,0,0,0,-,-,-,-
O=C(Cc1ccc(Cl)cc1)Nc1ccncc1,0,0,0,0,25,0,0,0,0,0
Cc1cc(OCC(=O)Nc2ccncc2)ccc1Cl,-,0,0,0,25,0,27.0%,0,0,0
CCn1c(SCC(=O)Nc2nc(-c3ccccc3)cs2)nnc1-c1ccccc1O,0,0,0,0,100,0,36.5%,0,0,0
COc1ccc(NC(=O)C(c2cccc3ccccc23)n2c(=O)c(-c3ccco3)nc3ccccc32)cc1 (configuration not stated),-,0,-,0,-,-,-,-,-,-
Cc1cc(/C=N/n2cnnc2)c(C)n1-c1ccc(OCc2ccc(F)cc2)cc1,0,0,0,0,100,0,0,0,0,0
